Inconclusive results are not listed. Unmarked numbers belong to inactive results. Unless noted, calls come from the whole dose curve.
% is set by controls: 0 for no effect and ±100 for the full control effect.

The nature of one test: qHTS assay to identify small molecule agonists of the endoplasmic reticulum stress response signaling pathway (AID 1159516; active = well fitted activation curve with a large enough effect in the signal ratio in the repeat runs, not every such curve was filed as active; the % refers to the signal ratio). The settings on record: ESRE-bla HeLa, ER stress beta-lactamase reporter, 5 h; series mostly up to 61 µM; activation: at the top concentration. The procedure, abridged:
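Reporter HeLa cells (ESRE-beta-lactamase) underwent 5 hr compound incubation at 37 C and 5% CO2 in quantitative HTS format. Detection followed 2 hr of FRET substrate loading at room temperature.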
In general terms: Quantitative high-throughput screening tests each substance at several concentrations.
In the case of `O=C1c2ccccc2C(=O)N1CCl`, the “activation” value is 4.27%.

Regarding `CC(=O)CCCCn1c(=O)c2c(ncn2C)n(C)c1=O`, the “activation” value is -1.39%.

Regarding `CCCCOC(=O)c1ccccc1`, the “activation” value was -0.196%.

For `Brc1ccc(-c2ccccc2)cc1`, the “activation” value was -2.58%.

Consider `CCOc1cc([N+](=O)[O-])c(OCC)cc1N1CCOCC1`, for which the “activation” value is 2.07%.

For the compound `O=C(CCNNC(=O)c1ccncc1)NCc1ccccc1`, the “activation” value was 0.202%.

In the case of `COc1ccc(-c2cc(=O)c3c(O)cc(O[C@@H]4O[C@H](CO[C@@H]5O[C@@H](C)[C@H](O)[C@@H](O)[C@H]5O)[C@@H](O)[C@H](O)[C@H]4O)cc3o2)cc1O`, the “activation” value is 0.412%.

Consider `Cc1cccc2nccnc12`, for which the “activation” value was -1.04%.

Regarding `O=C(OCC1(COC(=O)c2cccnc2)CCCC(COC(=O)c2cccnc2)(COC(=O)c2cccnc2)C1O)c1cccnc1`, the “activation” value was 0.0765%.

Take `OC[C@H](Cc1cccc(O)c1)[C@H](CO)Cc1cccc(O)c1`: the “activation” value is -2.57% [at 78.8 µM].

Take `C=C(C)C(=O)OCCN(CC)CC`: the “activation” value is 0.252%.

With `COCCc1ccc(OCC2CO2)cc1` (centres undefined), the “activation” value is -1.34%.

With `COC(=O)c1ccccc1C(=O)c1ccc(OCCN2CCCCC2)cc1`, the “activation” value is 1.5%.

Turning to `CC(C)=O`, the “activation” value is 0.0925%.

With `O=C(O)c1cc(Br)c(O)c(Br)c1`, the “activation” value was -0.317%.

In the case of `CCNC(=O)C1CC(C)CCC1C(C)C` (centres undefined), the “activation” value was 0.533%.

`O=C(O)c1cc(Cl)cc([N+](=O)[O-])c1Cl`: the “activation” value is 0.703%.

For `CC1=C(C(=O)O)N2C(=O)[C@@H](NC(=O)[C@H](N)c3ccc(O)cc3)[C@H]2SC1`, the “activation” value was 1.83%.

`C[C@H](CCC(=O)O)[C@H]1CC[C@H]2[C@@H]3C(=O)C[C@@H]4CC(=O)CC[C@]4(C)[C@H]3CC(=O)[C@]12C`: the “activation” value was 0.0819%.

Take `NC(CO)C(=O)NNCc1ccc(O)c(O)c1O` (centres undefined): the “activation” value was 0.0783%.

Regarding `COC(=O)[C@@H]1[C@H]2C[C@H]3c4[nH]c5ccccc5c4CCN3C[C@@H]2CC[C@@H]1O`, the “activation” value is 1.61%.

For `CCC(C)NC(N)=O` (centres undefined), the “activation” value was -0.836%.

Consider `COc1nccnc1NS(=O)(=O)c1ccc(N)cc1`, for which the “activation” value was 0.993%.

Turning to `O=C(NCCN1CCOCC1)c1ccc(Cl)cc1`, the “activation” value was 0.685%.

Consider `Cc1ccccc1OCC(O)CO` (centres undefined), for which the “activation” value is 0%.

Take `N[C@@H](CCC(=O)N[C@@H](CS)C(=O)NCC(=O)O)C(=O)O`: the “activation” value was 2.55% [at 28.5 µM].

Take `CN(CCOc1ccc(NS(C)(=O)=O)cc1)CCc1ccc(NS(C)(=O)=O)cc1`: the “activation” value was -0.184%.

On to `COc1ccc2nc(SCc3ncc(C)c(OC)c3C)[nH]c2c1`, for which the “activation” value is 1.56%.

Consider `CCCCCOC(=O)CCC`, for which the “activation” value is -2.69%.

Regarding `CC(=O)Nc1cccc(C)c1`, the “activation” value is 1.98% [at 78.8 µM].

Consider `CC(C)OC(=O)CCCCC(=O)OC(C)C`, for which the “activation” value was -4.54%.

On to `COC(=O)CCc1ccc(OCC(O)CNC(C)C)cc1` (centres undefined), for which the “activation” value is -1.08%.

Consider `O=C(CCN1CCN(CCO)CC1)N1c2ccccc2Sc2ccc(C(F)(F)F)cc21`, for which the “activation” value is 3.48%.

As for `CCOCCOCCOCC`, the “activation” value is -2.1%.

Turning to `N[C@@H](CCC(=O)Nc1ccc([N+](=O)[O-])cc1)C(=O)O`, the “activation” value is -0.262%.

Consider `Cc1ccc2ccc(Cl)cc2n1`, for which the “activation” value was 1.08%.

Turning to `NNc1nnc(NN)c2ccccc12`, the “activation” value was 0.197%.

The next test is described as follows: qHTS assay to identify small molecule agonists of the endoplasmic reticulum stress response signaling pathway - cell viability counter screen (AID 1159517).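 Note: HeLa cells carrying an ER stress response element beta-lactamase reporter; nearly all actives have a fitted effect of over 50% in size.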 The settings on record: ESRE-bla HeLa viability, CellTiter-Glo luminescence, 5 h; series mostly up to 61 µM; activity change, negative = cytotoxicity: at the top concentration. The procedure, abridged:
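Cells, HeLa ESRE-bla; density, 1,500/well; dosing, 5 hr at 37 C, 5% CO2; readout, CellTiter-Glo luminescence after 30 min RT.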
As to `O=C1c2ccccc2C(=O)N1CCl`, the “activity change, negative = cytotoxicity” value was -15.6%.

For `CC(=O)CCCCn1c(=O)c2c(ncn2C)n(C)c1=O`, the “activity change, negative = cytotoxicity” value was -0.256%.

As for `CCCCOC(=O)c1ccccc1`, the “activity change, negative = cytotoxicity” value is 3.46%.

For `Brc1ccc(-c2ccccc2)cc1`, the “activity change, negative = cytotoxicity” value is -1.75%.

Consider `CCOc1cc([N+](=O)[O-])c(OCC)cc1N1CCOCC1`, for which the “activity change, negative = cytotoxicity” value is 2.62%.

For the compound `O=C(CCNNC(=O)c1ccncc1)NCc1ccccc1`, the “activity change, negative = cytotoxicity” value was 2.41%.

Take `COc1ccc(-c2cc(=O)c3c(O)cc(O[C@@H]4O[C@H](CO[C@@H]5O[C@@H](C)[C@H](O)[C@@H](O)[C@H]5O)[C@@H](O)[C@H](O)[C@H]4O)cc3o2)cc1O`: the “activity change, negative = cytotoxicity” value was -0.354%.

With `Cc1cccc2nccnc12`, the “activity change, negative = cytotoxicity” value is -16.5%.

Take `O=C(OCC1(COC(=O)c2cccnc2)CCCC(COC(=O)c2cccnc2)(COC(=O)c2cccnc2)C1O)c1cccnc1`: the “activity change, negative = cytotoxicity” value is -0.564%.

Consider `OC[C@H](Cc1cccc(O)c1)[C@H](CO)Cc1cccc(O)c1`, for which the “activity change, negative = cytotoxicity” value was 3.13% [at 78.8 µM].

With `C=C(C)C(=O)OCCN(CC)CC`, the “activity change, negative = cytotoxicity” value was -9.24%.

As to `COCCc1ccc(OCC2CO2)cc1` (centres undefined), the “activity change, negative = cytotoxicity” value was 17.8%.

With `COC(=O)c1ccccc1C(=O)c1ccc(OCCN2CCCCC2)cc1`, the “activity change, negative = cytotoxicity” value is -12.2%.

For `CC(C)=O`, the “activity change, negative = cytotoxicity” value is 3.92%.

Regarding `O=C(O)c1cc(Br)c(O)c(Br)c1`, the “activity change, negative = cytotoxicity” value was 13.3%.

Regarding `CCNC(=O)C1CC(C)CCC1C(C)C` (centres undefined), the “activity change, negative = cytotoxicity” value is 1.42%.

As for `O=C(O)c1cc(Cl)cc([N+](=O)[O-])c1Cl`, the “activity change, negative = cytotoxicity” value was -11.4%.

With `CC1=C(C(=O)O)N2C(=O)[C@@H](NC(=O)[C@H](N)c3ccc(O)cc3)[C@H]2SC1`, the “activity change, negative = cytotoxicity” value was 6.75%.

As for `C[C@H](CCC(=O)O)[C@H]1CC[C@H]2[C@@H]3C(=O)C[C@@H]4CC(=O)CC[C@]4(C)[C@H]3CC(=O)[C@]12C`, the “activity change, negative = cytotoxicity” value was 8.75%.

Regarding `NC(CO)C(=O)NNCc1ccc(O)c(O)c1O` (centres undefined), the “activity change, negative = cytotoxicity” value is -7.4%.

With `COC(=O)[C@@H]1[C@H]2C[C@H]3c4[nH]c5ccccc5c4CCN3C[C@@H]2CC[C@@H]1O`, the “activity change, negative = cytotoxicity” value is 0.0445%.

Consider `CCC(C)NC(N)=O` (centres undefined), for which the “activity change, negative = cytotoxicity” value was -14.3%.

On to `COc1nccnc1NS(=O)(=O)c1ccc(N)cc1`, for which the “activity change, negative = cytotoxicity” value was 0.124%.

As for `O=C(NCCN1CCOCC1)c1ccc(Cl)cc1`, the “activity change, negative = cytotoxicity” value was -7.56%.

Consider `Cc1ccccc1OCC(O)CO` (centres undefined), for which the “activity change, negative = cytotoxicity” value was 14%.

As for `N[C@@H](CCC(=O)N[C@@H](CS)C(=O)NCC(=O)O)C(=O)O`, the “activity change, negative = cytotoxicity” value is 2.03% [at 28.5 µM].

For `CN(CCOc1ccc(NS(C)(=O)=O)cc1)CCc1ccc(NS(C)(=O)=O)cc1`, the “activity change, negative = cytotoxicity” value is -4.43%.

For the compound `COc1ccc2nc(SCc3ncc(C)c(OC)c3C)[nH]c2c1`, the “activity change, negative = cytotoxicity” value is 10.5%.

With `CCCCCOC(=O)CCC`, the “activity change, negative = cytotoxicity” value is -5.39%.

On to `CC(=O)Nc1cccc(C)c1`, for which the “activity change, negative = cytotoxicity” value was 0.172% [at 78.8 µM].

As for `CC(C)OC(=O)CCCCC(=O)OC(C)C`, the “activity change, negative = cytotoxicity” value was -23.4%.

Consider `COC(=O)CCc1ccc(OCC(O)CNC(C)C)cc1` (centres undefined), for which the “activity change, negative = cytotoxicity” value is 0%.

`O=C(CCN1CCN(CCO)CC1)N1c2ccccc2Sc2ccc(C(F)(F)F)cc21`: the “activity change, negative = cytotoxicity” value is -11.1%.

Regarding `CCOCCOCCOCC`, the “activity change, negative = cytotoxicity” value is -7.47%.

On to `N[C@@H](CCC(=O)Nc1ccc([N+](=O)[O-])cc1)C(=O)O`, for which the “activity change, negative = cytotoxicity” value was -0.644%.

Regarding `Cc1ccc2ccc(Cl)cc2n1`, the “activity change, negative = cytotoxicity” value is -1.12%.

On to `NNc1nnc(NN)c2ccccc12`, for which the “activity change, negative = cytotoxicity” value is -1.72%.

Source of the values: PubChem BioAssay (Tox21).
